Unmarked numbers belong to inactive results. Active and inactive are the calls of the source. Cut-off read from the data, not from the text of the source, unless noted: active = inhibition above about 30%; inactive = the rest.
target: Nuclear receptor coactivator 3 (Homo sapiens) (UniProt Q9Y6Q9); experiment: NCOA3 GAL4-fusion reporter inhibition – cell-based, luminescence, quadruplicate, confirmation (AID 588792;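 active = mean inhibition over 43.08%, the solvent-only control mean plus 3 SD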;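 note: 0% = DMSO treated cells and 100% = gossypol at 36 µM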); details: HEK293 GAL4-SRC3 luciferase reporter, at 3.6 µM, stronger effect = higher value
Sequence (Q9Y6Q9 whole entry, looked up, the tested form may be a part): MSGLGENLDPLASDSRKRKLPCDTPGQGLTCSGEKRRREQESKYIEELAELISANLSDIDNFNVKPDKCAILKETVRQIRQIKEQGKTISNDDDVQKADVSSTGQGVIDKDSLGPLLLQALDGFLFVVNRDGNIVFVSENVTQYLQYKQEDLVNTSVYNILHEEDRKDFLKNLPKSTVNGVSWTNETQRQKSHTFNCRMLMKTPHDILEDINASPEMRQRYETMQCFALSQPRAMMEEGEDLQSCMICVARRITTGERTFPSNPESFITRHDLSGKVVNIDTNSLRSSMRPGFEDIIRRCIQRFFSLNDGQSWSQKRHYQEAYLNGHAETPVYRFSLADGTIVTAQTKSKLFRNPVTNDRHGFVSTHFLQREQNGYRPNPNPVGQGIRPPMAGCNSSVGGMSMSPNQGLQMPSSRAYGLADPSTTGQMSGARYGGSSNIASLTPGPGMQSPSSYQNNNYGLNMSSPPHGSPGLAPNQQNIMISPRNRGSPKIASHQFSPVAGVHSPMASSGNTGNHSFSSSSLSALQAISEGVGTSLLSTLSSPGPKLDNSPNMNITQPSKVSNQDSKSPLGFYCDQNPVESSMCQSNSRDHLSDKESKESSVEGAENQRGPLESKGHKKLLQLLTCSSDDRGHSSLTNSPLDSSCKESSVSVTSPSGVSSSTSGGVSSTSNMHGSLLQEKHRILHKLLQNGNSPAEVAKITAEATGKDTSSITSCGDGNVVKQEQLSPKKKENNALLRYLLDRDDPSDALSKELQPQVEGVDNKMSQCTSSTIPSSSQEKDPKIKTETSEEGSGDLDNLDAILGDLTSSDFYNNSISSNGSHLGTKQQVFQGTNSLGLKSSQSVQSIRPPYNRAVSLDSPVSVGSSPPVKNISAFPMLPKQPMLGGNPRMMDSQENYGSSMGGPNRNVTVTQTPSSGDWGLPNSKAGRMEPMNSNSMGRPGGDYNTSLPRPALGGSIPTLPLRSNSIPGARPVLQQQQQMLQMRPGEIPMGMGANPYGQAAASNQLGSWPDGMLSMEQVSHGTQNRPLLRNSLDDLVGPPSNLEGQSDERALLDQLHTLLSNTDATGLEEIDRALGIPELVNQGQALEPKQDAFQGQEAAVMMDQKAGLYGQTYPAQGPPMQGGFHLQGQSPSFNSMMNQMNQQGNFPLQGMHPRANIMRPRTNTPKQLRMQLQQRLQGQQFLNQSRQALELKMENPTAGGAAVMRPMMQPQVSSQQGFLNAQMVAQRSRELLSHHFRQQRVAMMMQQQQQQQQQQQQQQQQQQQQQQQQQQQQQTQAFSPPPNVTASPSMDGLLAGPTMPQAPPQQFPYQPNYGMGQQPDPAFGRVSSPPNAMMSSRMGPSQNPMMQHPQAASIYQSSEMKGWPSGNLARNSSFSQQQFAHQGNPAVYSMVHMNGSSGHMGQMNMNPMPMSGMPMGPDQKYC

Compound | inhibition
COc1ccc(N/N=C2/CCCCC2=O)cc1 | -38.4%
O=C(C[n+]1ccccc1)NNc1ccccc1 | 33.2%
CC(C)CN=C(NS(=O)(=O)c1ccccc1)C(Cl)(Cl)Cl | 24.3%
CC1CCc2sc3ncnc(N4CCOCC4)c3c2C1 (stereo not given) | 32.5%
CN1C(=O)C2(C(C#N)=C(N)N(c3cc(Cl)cc(Cl)c3)C3=C2C(=O)CC(C)(C)C3)c2ccccc21 (stereo not given) | 46.5% (active)
Cc1ccc(F)cc1NC(=O)C1CCN(c2cnccn2)CC1 | -9.49%
Cc1ccc(NC(=O)C(=Cc2ccc(C(=O)O)cc2)C(=O)Nc2ccc(C)cc2C)c(C)c1 | 32.6%
O=C(C1=C(O)C(=O)N(CCN2CCOCC2)C1c1cccc([N+](=O)[O-])c1)c1cccs1 (stereo not given) | -8.15%
CN(C)c1ccc(C=c2c3cc([N+](=O)[O-])ccc3n3c2cc(-c2ccccc2)[n+]3C)cc1 | 38.4%
Cc1ccccc1NC1=NCC(c2ccc([N+](=O)[O-])cc2)S1 (stereo not given) | 18%
C/C(=N\NC(=O)COc1ccccc1-c1ccccc1)c1ccc(O)cc1O | 8.45%
CCCCc1c(O)nc(SCC(=O)NCC2CCCO2)[nH]c1=O (stereo not given) | -3.37%
COc1ccc(OCc2nn3c(-c4ccco4)nnc3s2)cc1 | -8.03%
OCCNCCOc1ccc(Cl)c(Cl)c1 | 5.72%
COc1ccc(Oc2ccc(/C=C/C(=O)c3ccc(O)cc3)cc2[N+](=O)[O-])cc1 | -5.49%
CC(=O)c1c(O)cc2c3c1OC(C)(C)C1CCC(C)(CC31)O2 (stereo not given) | 46.2% (active)
O=C1C=CC(=O)N1CCNc1ncc(C(F)(F)F)cc1Cl | 7.05%
Cc1nccc(-c2ccc(-n3cnc4ccccc43)cc2)n1 | 23.8%
CCN1C/C(=C\c2cccc([N+](=O)[O-])c2)C(=O)/C(=C/c2cccc([N+](=O)[O-])c2)C1 | -110%
CCn1c(C)nc2cc(C(=O)N/N=C(\C)c3ccc(OC)cc3O)ccc21 | 24.6%

Compound | inhibition
c1cncc(CNc2ncnc3sc4c(c23)CCC4)c1 | 23.1%
O=C(CCl)Nc1cccc(-c2cnc3ccccc3n2)c1 | 33.5%
Oc1cccc2ccc(Nc3ccccn3)nc12 | 3.4%
COc1cccc(NC(=O)CN(C)C(=O)/C=C/c2cn(-c3ccccc3)nc2-c2ccc(OC)c(OC)c2)c1 | 1.39%
CCc1ccc(/C=C/c2c([N+](=O)[O-])c(=O)n(C)c(=O)n2C)cc1 | 39.7%
O=C(CCl)NC1CCCc2ccccc21 (stereo not given) | 1.81%
COc1cccc(C(=O)CC(=O)C(=O)Nc2cccc([N+](=O)[O-])c2C)c1 | -3.08%
O=C1CC(=O)OC(c2ccc([N+](=O)[O-])cc2)O1 | 26.8%
Cc1ccc(CNC(=O)CCc2ccc(S(=O)(=O)NC3CCCCC3)cc2)cc1 | 0.11%
CCc1ccc(NC(=O)c2cnc(N3CCN(c4ccccn4)CC3)c3ccccc23)cc1 | 18.1%
O=C(Nc1ccccc1C(=O)Nc1nnc(C(F)(F)F)s1)c1ccccc1Cl | 12.3%
Cc1nc2cc(F)ccc2n1C1CCN(S(=O)(=O)c2ccccc2)CC1 | 14.1%
O=C(NCc1cccs1)C1CCN(S(=O)(=O)c2ccccc2F)CC1 | 0.65%
CCn1c(Cc2ccccc2)nnc1SCC(=O)Nc1ccc(N2CCOCC2)c(Cl)c1 | -0.44%
COC(=O)c1ccc2c(c1)C(C)(C)C(/C=C/c1ccccc1O)=[N+]2C | 58.6% (active)
COc1cc(/C=C/c2cc(C(F)(F)F)[nH]c(=O)n2)cc(OC)c1OC | 16.9%
COC(=O)c1ccccc1-c1ccc(C(c2c(C)[nH][nH]c2=O)c2c(C)[nH][nH]c2=O)o1 | 22.8%
CCOC(=O)CN(C(=O)COc1nc(C)cc(C)c1C#N)c1ccc(Cl)cc1 | 4.25%
COc1ccc(C(=O)NN(C)c2nc(C(F)(F)F)nc3ccccc23)cc1 | 51.1% (active)
O=C1c2ccc3c4c(ccc(c24)C(=O)N1c1cccc(O)c1)C(=O)N(c1cccc(O)c1)C3=O | 30.3%

tested on: transactivating tegument protein VP16 (Human herpesvirus 1), Gal4-VP16 luciferase reporter; experiment: repression of VP16-driven luciferase reporter – cell-based, luminescence, high throughput, counter-screen for SRC3 inhibitor project (AID 588794); details: mammalian cells, at 3.6 µM, stronger effect = higher value

Compound | inhibition
COc1ccc(N/N=C2/CCCCC2=O)cc1 | 21%
O=C(C[n+]1ccccc1)NNc1ccccc1 | 47.4% (active)
CC(C)CN=C(NS(=O)(=O)c1ccccc1)C(Cl)(Cl)Cl | 16.1%
CC1CCc2sc3ncnc(N4CCOCC4)c3c2C1 (stereo not given) | 29.8% (active)
CN1C(=O)C2(C(C#N)=C(N)N(c3cc(Cl)cc(Cl)c3)C3=C2C(=O)CC(C)(C)C3)c2ccccc21 (stereo not given) | 25.6%
Cc1ccc(F)cc1NC(=O)C1CCN(c2cnccn2)CC1 | -3.26%
Cc1ccc(NC(=O)C(=Cc2ccc(C(=O)O)cc2)C(=O)Nc2ccc(C)cc2C)c(C)c1 | 46% (active)
O=C(C1=C(O)C(=O)N(CCN2CCOCC2)C1c1cccc([N+](=O)[O-])c1)c1cccs1 (stereo not given) | -1.72%
CN(C)c1ccc(C=c2c3cc([N+](=O)[O-])ccc3n3c2cc(-c2ccccc2)[n+]3C)cc1 | 56.7% (active)
Cc1ccccc1NC1=NCC(c2ccc([N+](=O)[O-])cc2)S1 (stereo not given) | -2.52%
C/C(=N\NC(=O)COc1ccccc1-c1ccccc1)c1ccc(O)cc1O | 10.5%
CCCCc1c(O)nc(SCC(=O)NCC2CCCO2)[nH]c1=O (stereo not given) | 6.46%
COc1ccc(OCc2nn3c(-c4ccco4)nnc3s2)cc1 | -4.08%
OCCNCCOc1ccc(Cl)c(Cl)c1 | 2.08%
COc1ccc(Oc2ccc(/C=C/C(=O)c3ccc(O)cc3)cc2[N+](=O)[O-])cc1 | -5.56%
CC(=O)c1c(O)cc2c3c1OC(C)(C)C1CCC(C)(CC31)O2 (stereo not given) | 30.9% (active)
O=C1C=CC(=O)N1CCNc1ncc(C(F)(F)F)cc1Cl | -14.1%
Cc1nccc(-c2ccc(-n3cnc4ccccc43)cc2)n1 | 12.4%
CCN1C/C(=C\c2cccc([N+](=O)[O-])c2)C(=O)/C(=C/c2cccc([N+](=O)[O-])c2)C1 | 80.6% (active)
CCn1c(C)nc2cc(C(=O)N/N=C(\C)c3ccc(OC)cc3O)ccc21 | 8.7%

Compound | inhibition
c1cncc(CNc2ncnc3sc4c(c23)CCC4)c1 | 9.1%
O=C(CCl)Nc1cccc(-c2cnc3ccccc3n2)c1 | 13.8%
Oc1cccc2ccc(Nc3ccccn3)nc12 | -8.03%
COc1cccc(NC(=O)CN(C)C(=O)/C=C/c2cn(-c3ccccc3)nc2-c2ccc(OC)c(OC)c2)c1 | -9.23%
CCc1ccc(/C=C/c2c([N+](=O)[O-])c(=O)n(C)c(=O)n2C)cc1 | 41.3% (active)
O=C(CCl)NC1CCCc2ccccc21 (stereo not given) | -5.4%
COc1cccc(C(=O)CC(=O)C(=O)Nc2cccc([N+](=O)[O-])c2C)c1 | -1.84%
O=C1CC(=O)OC(c2ccc([N+](=O)[O-])cc2)O1 | 40.5% (active)
Cc1ccc(CNC(=O)CCc2ccc(S(=O)(=O)NC3CCCCC3)cc2)cc1 | 0.04%
CCc1ccc(NC(=O)c2cnc(N3CCN(c4ccccn4)CC3)c3ccccc23)cc1 | 42% (active)
O=C(Nc1ccccc1C(=O)Nc1nnc(C(F)(F)F)s1)c1ccccc1Cl | 11%
Cc1nc2cc(F)ccc2n1C1CCN(S(=O)(=O)c2ccccc2)CC1 | 15.3%
O=C(NCc1cccs1)C1CCN(S(=O)(=O)c2ccccc2F)CC1 | -0.48%
CCn1c(Cc2ccccc2)nnc1SCC(=O)Nc1ccc(N2CCOCC2)c(Cl)c1 | -2.29%
COC(=O)c1ccc2c(c1)C(C)(C)C(/C=C/c1ccccc1O)=[N+]2C | 43.5% (active)
COc1cc(/C=C/c2cc(C(F)(F)F)[nH]c(=O)n2)cc(OC)c1OC | 40.6% (active)
COC(=O)c1ccccc1-c1ccc(C(c2c(C)[nH][nH]c2=O)c2c(C)[nH][nH]c2=O)o1 | -7.34%
CCOC(=O)CN(C(=O)COc1nc(C)cc(C)c1C#N)c1ccc(Cl)cc1 | 1.1%
COc1ccc(C(=O)NN(C)c2nc(C(F)(F)F)nc3ccccc23)cc1 | 35.3% (active)
O=C1c2ccc3c4c(ccc(c24)C(=O)N1c1cccc(O)c1)C(=O)N(c1cccc(O)c1)C3=O | 31% (active)

From PubChem BioAssay
